# Compounds without any hit were thinned out: in the full panel of roughly 83,000, 20% have a hit.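 In brief: 96-well plates, 48 h treatment, single concentration, percent growth endpoint.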 Values without a mark were called inactive. Calls of active or inactive are those of the source. The calls were made as follows: active = growth percent below 10; inactive = the rest.
# What was measured:
# Experiment in all cases: NCI-60 one-dose screen, 48 h (100 = growth as untreated, 0 = no growth, -100 = all killed)
# [1] = system: SR leukemia; settings: 10 µM
# [2] = system: OVCAR-8 ovarian; settings: 10 µM
# [3] = system: OVCAR-5 ovarian; settings: 10 µM
# [4] = system: OVCAR-4 ovarian; settings: 10 µM
# [5] = system: SK-OV-3 ovarian; settings: 10 µM
# [6] = system: OVCAR-3 ovarian; settings: 10 µM
# [7] = system: HS 578T breast; settings: 10 µM
# [8] = system: NCI/ADR-RES ovarian; settings: 10 µM
# [9] = system: T-47D breast; settings: 10 µM
# [10] = system: BT-549 breast; settings: 10 µM
# [11] = system: MDA-MB-435 melanoma; settings: 10 µM
# [12] = system: SW-620 colon; settings: 10 µM
# [13] = system: MCF7 breast; settings: 10 µM unless noted
# [14] = system: HCT-116 colon; settings: 10 µM
# [15] = system: HCC-2998 colon; settings: 10 µM
# [16] = system: KM12 colon; settings: 10 µM
# [17] = system: IGROV1 ovarian; settings: 10 µM
# [18] = system: RPMI-8226 leukemia; settings: 10 µM
Compound,growth [1],growth [2],growth [3],growth [4],growth [5],growth [6],growth [7],growth [8],growth [9],growth [10],growth [11],growth [12],growth [13],growth [14],growth [15],growth [16],growth [17],growth [18]
CC(=O)Nc1cccc(NC(C)=O)n1,123%,105%,143%,112%,101%,112%,102%,131%,87.1%,107%,101%,99.1%,99%,98.9%,130%,105%,,
CCCCCCCCO,102%,100%,101%,80.1%,111%,,111%,102%,105%,107%,99.3%,103%,91.8%,107%,103%,108%,114%,
CC1=NN(c2ccccc2)C(=O)/C1=C\N1CC(=O)NC1=S,89.1%,102%,119%,102%,101%,111%,,103%,97.1%,107%,105%,106%,103%,106%,108%,103%,106%,
Nc1nc(N)c2cc(S(=O)(=O)c3cccc(C(F)(F)F)c3)ccc2n1,46%,40.7%,48%,,72.8%,79.2%,80.1%,52.6%,74.1%,76.8%,31.7%,25.4%,43.1%,15.6%,37.4%,53.1%,39.5%,
COc1cc2nc3cc([N+](=O)[O-])ccc3c(Cl)c2cc1OC,91.7%,88.2%,86.3%,,106%,123%,112%,103%,83.2%,51.3%,93.2%,104%,83%,95.7%,106%,110%,89.7%,
O=c1[nH]n(-c2ccccc2)c(=O)cc1Cl,87.8%,101%,104%,112%,103%,108%,111%,107%,97.8%,100%,110%,102%,96.8%,103%,,112%,102%,
COc1ccccc1N=Nc1c(O)ccc2cc(S(=O)(=O)O)ccc12,91.7%,93.2%,103%,105%,88.8%,101%,100%,99.8%,91.4%,99.4%,108%,103%,93.2%,103%,96.3%,104%,110%,
CC(C)C1CCCCC1O (stereo unspecified),130%,109%,91%,118%,109%,117%,105%,104%,107%,105%,100%,107%,107%,109%,,107%,130%,
COc1ccc2c(c1)CCc1c-2n[nH]c1-c1[nH]nc2c1CCc1cc(OC)ccc1-2,,84.7%,89.6%,77.3%,77%,41.3%,48.7%,33.9%,,54.6%,-5.37% (active),45%,12.6%,32.4%,80.9%,,62.4%,61.2%
O=C(/C=C\c1ccc(O)cc1)c1ccccc1,76.6%,98.6%,88.4%,,108%,,110%,101%,84.6%,37.4%,95%,101%,80.8%,78.2%,112%,71%,87.3%,
O=C(NC1CCCCC1)OCc1c(COC(=O)NC2CCCCC2)c(-c2ccc(Cl)c(Cl)c2)n2c1CCC2,,35%,19%,11.5%,12.4%,31.2%,39.7%,25.2%,20.8%,53.7%,56.3%,32.6%,27.4%,15.5%,30.5%,56.3%,-42.4% (active),40%
CCOC(=O)C(C#N)Cc1ccccc1 (stereo unspecified),,115%,103%,114%,123%,117%,112%,117%,107%,117%,109%,117%,103%,112%,118%,,114%,101%
COc1ccccc1C1OC2=Nc3cc(C)c(C)cc3NC2C1=O (stereo unspecified),,69%,62.1%,-14.2% (active),79.6%,22.4%,39.9%,61.2%,,88.6%,82.5%,73.9%,56.8%,39.2%,105%,,88.7%,93.5%
CCCCC/C=N/Nc1nc(C)cc(=O)[nH]1,90.4%,100%,,107%,113%,114%,101%,99.9%,103%,109%,95.7%,104%,92.9%,101%,98.8%,106%,109%,
COc1ccc(C(=O)C(Br)C(Br)C(=O)O)cc1 (stereo unspecified),,105%,101%,118%,104%,116%,99.6%,92.1%,106%,99.5%,108%,113%,91.1%,94.9%,113%,111%,110%,110%
CC1CCC(C(=O)O)N1 (stereo unspecified),,112%,91.5%,99%,94.2%,109%,106%,93%,86.4%,102%,111%,113%,95%,102%,97.8%,,101%,105%
CCOC(=O)C(=O)C=P(c1ccccc1)(c1ccccc1)c1ccccc1,,107%,101%,111%,109%,103%,105%,103%,97.7%,102%,113%,114%,97.5%,100%,107%,99.6%,102%,102%
COc1cccc(COC(=O)Nc2ccccc2)c1OC,,96.9%,105%,117%,111%,111%,115%,105%,93.1%,107%,91.7%,114%,97.6%,104%,102%,106%,101%,90.1%
COc1ccc(/C(C#N)=C2C=C/C(=N/O)c3ccccc3\2)cc1,,18.9%,27.3%,35.8%,-6.21% (active),1.6% (active),35.1%,15.9%,64.8%,31%,-57% (active),20.1%,13.1%,5.12% (active),-11.4% (active),3.23% (active),22.3%,32.1%
CC(C)COC(=O)COC(=O)OCCOCCOC(=O)OCC(=O)OCC(C)C,,99.7%,101%,110%,100%,126%,124%,106%,96.7%,99.2%,119%,108%,98.7%,103%,101%,104%,105%,97.3%
C#C[C@H]1CCCCCC1O (stereo partly specified),,111%,115%,120%,110%,113%,101%,101%,95.4%,113%,109%,104%,107%,106%,102%,107%,107%,97.2%
